In PubChem BioAssay (NCATS) one finds Potency data, which are given here for 18 molecules.

Structures are written as SMILES. Inconclusive results are not listed. A call without a number means that no potency is given here. Calls of active or inactive are those of the source. Calls follow the shape of the dose curve; as a rule, active = well fitted activation curve with a large enough effect; inconclusive = small, poorly fitted or top-dose-only effect; inactive = no such curve, though single readings can be large or run the other way.

Sequence of Arylsulfatase A (Homo sapiens) (P15289 whole entry, looked up): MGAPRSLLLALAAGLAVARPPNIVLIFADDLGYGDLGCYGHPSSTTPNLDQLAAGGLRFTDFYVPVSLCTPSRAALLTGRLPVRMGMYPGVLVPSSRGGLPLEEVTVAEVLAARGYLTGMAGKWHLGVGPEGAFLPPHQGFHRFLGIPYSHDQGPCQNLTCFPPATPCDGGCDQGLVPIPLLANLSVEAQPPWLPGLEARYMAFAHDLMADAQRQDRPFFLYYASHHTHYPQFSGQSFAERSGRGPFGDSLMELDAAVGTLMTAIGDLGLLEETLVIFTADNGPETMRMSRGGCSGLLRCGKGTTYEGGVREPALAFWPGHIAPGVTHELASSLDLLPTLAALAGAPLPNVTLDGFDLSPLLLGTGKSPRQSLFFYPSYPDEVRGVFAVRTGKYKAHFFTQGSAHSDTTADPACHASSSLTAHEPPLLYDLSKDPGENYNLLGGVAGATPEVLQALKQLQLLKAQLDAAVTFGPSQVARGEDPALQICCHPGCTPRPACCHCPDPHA

This test has as its target Arylsulfatase A (Homo sapiens) (UniProt P15289). Kind of test: qHTS screen for enhancers of Arylsulfatase A (ASA1): LOPAC Validation Assay (AID 720538). The note with it: ASA enzyme activity, LOPAC qHTS enhancer assay; series mostly up to 57.5 µM. The essentials: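 Read-out: fluorescence at Ex=525/Em=598 nm after 1N NaOH final stop. Patient fibroblasts carrying ASA-I179S had 48h compound exposure, then 14h room-temperature pNCS hydrolysis (0.5mM final) in lysis buffer. Signal increase = enhanced activity.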
In the case of `Cc1o[nH]c(=O)c1CC(N)C(=O)O` (stereo not drawn), the Potency result was “inactive”.

Take `C=CCN1C[C@@H](C)N([C@H](c2ccc(C(=O)N(CC)CC)cc2)c2cccc(OC)c2)C[C@@H]1C`: the Potency entry is “inactive”.

Consider `OCc1cnc[nH]1`, for which the Potency result is “inactive”.

For the molecule `C[C@]12Cc3cn4c(nc3C=C1CCC1C2CC[C@@]2(C)[C@H]1CC[C@@]2(O)C#N)nc1ccccc14` (stereo partly drawn), the Potency result is “inactive”.

In the case of `C[N+](C)(C)CC#CCN1CCCC1=O`, the Potency entry is “inactive”.

In the case of `NC(=O)CI`, the Potency entry is “inactive”.

Turning to `C[N+]1(C)CCc2cc3c(cc2[C@H]1[C@@H]1OC(=O)c2c1ccc1c2OCO1)OCO3`, the Potency result was “inactive”.

On to `O=C(O)c1cc[c]([Hg][Cl])cc1`, for which the Potency result was “inactive”.

Regarding `O=S1(=O)N(CCN2CC=C(c3c[nH]c4cc(F)ccc34)CC2)c2cccc3c2N1CCC3`, the Potency result is “inactive”.

For the molecule `N#C/C(=C/c1ccc(O)c(O)c1)C(N)=S`, the Potency entry is “inactive”.

For the molecule `Cc1c2ccncc2c(C)c2c1[nH]c1ccccc12`, the Potency result is “inactive”.

On to `CCCn1c(=O)c2[nH]c(C3CCCC3)nc2n(CCCOC(=O)c2ccc(S(=O)(=O)F)cc2)c1=O`, for which the Potency result is “inactive”.

Take `CC1OC1P(=O)(O)O` (stereo not drawn): the Potency entry was “inactive”.

In the case of `CCN1C[C@@]2(COC)C3[C@@H](OC)C4[C@@H]1C3([C@@H]1C[C@]3(O)[C@H](OC(=O)c5ccccc5)[C@@H]1[C@]4(OC(C)=O)[C@@H](O)[C@@H]3OC)[C@H](OC)C[C@H]2O`, the Potency result is “inactive”.

With `CC12NC(Cc3ccccc31)c1ccccc12` (stereo not drawn), the Potency result was “inactive”.

For the molecule `Oc1ccc2c3c1O[C@H]1c4oc5ccccc5c4C[C@@]4(O)C(C2)N(CC2CC2)CCC314` (stereo partly drawn), the Potency entry is “inactive”.

For `C=CCN(C1=NCCN1)c1c(Cl)cccc1Cl`, the Potency result is “inactive”.

With `C/C(O)=C(\C#N)C(=O)Nc1cc(Br)ccc1Br`, the Potency result was “inactive”.
